Test results taken from PubChem BioAssay AID485314 (National Center for Advancing Translational Sciences (NCATS), 2010).
Screen size: about 340,000 compounds; about 4,500 (1.3%) were called active. About 5% were inconclusive and are not listed. The entries come from a sample that favours actives as a whole. Unmarked numbers belong to inactive results. The call rests on the fitted dose curve; in most records, active means well fitted inhibition curve with a large enough effect; inconclusive means small, poorly fitted or top-dose-only effect, or another doubt; inactive means no such curve, though single readings can be large or run the other way.

Molecular target: DNA polymerase beta (Homo sapiens) (UniProt P06746)
Assay: qHTS Assay for Inhibitors of DNA Polymerase Beta
Conditions: Pol beta primer extension/strand displacement, fluorescence kinetic; series mostly up to 114 µM; activity change, negative = inhibition: at the top concentration
In short: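 Pol beta (10 nM) was preincubated with compound for 15 min at room temperature. The reaction was then started with 50 nM substrate and read immediately and after a further 10 min at room temperature.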
On the % scale 0 is the no-effect control and ±100 the full control effect; potency means the concentration at half of the fitted maximal effect.

Row | SMILES | activity change, negative = inhibition [%] | Potency
1 | COc1ccc(CNC(=O)c2cc3c(-c4ccccc4F)nn(C)c3s2)c(OC)c1 | 1.71 | –
2 | Cc1ccc2onc(CC(=O)N3CCN(c4ccc(Cl)cc4)CC3)c2c1 | -2.82 | –
3 | Cn1c(=O)c2c(-c3ccccc3Br)n(Cc3ccccc3)cc2n(C)c1=O | 0.692 | –
4 | CC(=O)Nc1ccc(NC(=O)CCCc2nc(-c3ccc(C(C)(C)C)cc3)no2)cc1 | 28.3 | –
5 | Cc1ccc(CNC(=O)CCc2c(C)nn(-c3ccc(N4CCCC4)nn3)c2C)cc1 | 2.86 | –
6 | Cc1c(C(=O)Nc2cccc(Cl)c2)oc2ccc(S(=O)(=O)N3CCOCC3)cc12 | 1.9 | –
7 | COc1ccc(C(=O)NNC(=S)NC(=O)c2ccccc2)cc1 | 0.641 | –
8 | O=C(CSc1nc2ccc(Nc3nc(N4CCOCC4)nc(N4CCOCC4)n3)cc2s1)NCc1ccco1 | -8.34 | –
9 | Cc1ccc(NC(=O)c2ccc(CN3CC(=O)N4CCCCC4C3=O)cc2)c(Cl)c1 (stereo unspecified) | 2.76 | –
10 | Cc1cccc(N2CCN(C(=O)c3cccc(S(=O)(=O)N4CCc5ccccc5C4)c3)CC2C)c1 (stereo unspecified) | 2.53 | –
11 | Cn1c2ccccc2c(=O)c2c(=O)n(Cc3ccco3)c(COc3ccccc3)nc21 | -7.71 | –
12 | COc1cc(/C=C2/C(=O)NN(c3cccc(Cl)c3)C2=O)cc(Br)c1O | -5.39 | –
13 | CSCCC(NC(=O)c1ccco1)C(=O)OCC(=O)Nc1ncc(Cl)c(C)c1Cl (stereo unspecified) | -18 | –
14 | CCc1ccccc1NC(=O)Cc1ccc(NC(=O)N2CCCCc3ccccc32)cc1 | 7.27 | –
15 | CCOc1ccccc1C(=O)NC1(C(F)(F)F)C(=O)Nc2c1c(=O)[nH]c(=O)n2-c1ccc(F)cc1 (stereo unspecified) | 0.604 | –
16 | COc1ccc(Cl)cc1NC(=O)c1cccc(N2C(=O)C3CC=CCC3C2=O)c1 (stereo unspecified) | 28.5 | –
17 | CC(C)c1ccc(S(=O)(=O)Nc2ccc(O)c(Sc3nc4ccccc4s3)c2)cc1 | 0.597 | –
18 | O=C(N/N=C/c1ccc(OC(=O)c2ccccc2Cl)cc1)c1ccc(O)cc1 | 17.4 | –
19 | O=C1CCCC(O)=C1N=Nc1ccc(S(=O)(=O)N2CCOCC2)cc1 | -9.17 | –
20 | COc1cc(OC)c(C2C=C(C(=O)O)Nc3ncnn32)cc1OC (stereo unspecified) | 31.7 | –
21 | Cc1cc(C(=O)N/N=C/c2ccc(O)c([N+](=O)[O-])c2)c(C)n1-c1ccc(F)cc1 | – | 20 µM (active)
22 | Cc1ccc(N=C2NC(=O)/C(=C/C=C/c3ccco3)S2)cc1C | – | 10 µM (active)
23 | O=C(COC(=O)c1cnc(Cl)c(Cl)c1)NCc1ccco1 | – | 25.1 µM (active)
24 | CCn1c(SCC(=O)NCc2ccco2)nnc1-c1ccc(N)cc1 | 3.21 | –
25 | O=C(CCCN1C(=O)/C(=C/c2ccco2)SC1=S)Nc1ccccc1 | – | 12.6 µM (active)
26 | COc1ccccc1CCNC(=O)c1cccn1-c1nnc(N2CCCCC2)s1 | -3.75 | –

Row | SMILES | activity change, negative = inhibition [%] | Potency
27 | c1ccc(-c2cc(-c3nnc4sc(-c5ccccn5)nn34)[nH]n2)cc1 | – | 39.8 µM (active)
28 | Cc1cccc(-n2ccnc2SCC(=O)Nc2cccc3ccccc23)c1C | 10.7 | –
29 | C=Cc1ccc(Cn2c(C(=O)O)c(CNC3CCCC3)c3ccc(C)cc32)cc1 | -0.255 | –
30 | COc1ccc(S(=O)(=O)c2cn(C)c3cc(N4CCCCC4)c(F)cc3c2=O)cc1 | -1.37 | –
31 | COc1cccc(NC(=O)c2ccc3nc(CCc4ccccc4)oc3c2)c1 | -29.7 | –
32 | CCc1ccccc1NC(=O)Cn1c(=O)n(-c2cccc(C)c2)c(=O)c2c1c1cc(OC)ccc1n2C | 1.55 | –
33 | CC(Nc1ccc(-c2nc(-c3ccco3)no2)cc1[N+](=O)[O-])c1ccccc1 (stereo unspecified) | – | 20 µM (active)
34 | CCc1nnc(NC(=O)c2sc3nc(C)cc(COC)c3c2N)s1 | -0.594 | –
35 | CCOC(=O)c1c(C)oc2ccc(N(C(=O)c3ccncc3)S(=O)(=O)c3ccc(CC)cc3)cc12 | -2.09 | –
36 | COc1ccc(Cl)cc1N(C)C(=O)c1cc2c(=O)oc3ccc(C)cc3c2s1 | -16.4 | –
37 | O=C(NCCCCCCNC(=O)NCc1ccco1)NCc1ccco1 | 24.2 | –
38 | COCCNC(=O)Nc1ccc2nc(-c3ccco3)c(-c3ccco3)nc2c1 | – | 2.24 µM (active)
39 | Cc1nc(SCCOc2ccc(Cl)cc2)[nH]c(=O)c1Cc1ccccc1 | 7.28 | –
40 | COc1ccc(N2CCN(S(=O)(=O)c3ccc4c(c3)N(C(C)=O)CCO4)CC2)cc1 | -5.9 | –
41 | CCn1cc(C(=O)NCCc2ccccc2)c(=O)c2cc(S(=O)(=O)N3CCCCCC3)ccc21 | 13 | –
42 | CCOCCCNC(=O)c1cn(CC)c2ccc(S(=O)(=O)N3CCc4ccccc4C3)cc2c1=O | 12 | –
43 | CN1C/C(=C/c2cccs2)C(=O)/C(=C\c2cccs2)C1 | 3.47 | –
44 | Cc1cccc(NC(=O)c2nnn(CC(=O)Nc3ccc(C(C)C)cc3)c2N)c1C | 26.7 | –
45 | Cc1ccsc1/C=N/Nc1ccc(Cl)nn1 | 6.83 | –
46 | CCc1cccc(NC(=O)CN(C)S(=O)(=O)c2ccc3[nH]c4c(c3c2)CCCC4)c1 | 0.243 | –
47 | Cc1ccc2nc(-c3ccncc3)cc(C(=O)Nc3ccc(OC(F)F)cc3)c2c1 | – | 8.91 µM (active)
48 | O=C(COc1ccccc1)OCc1cc(=O)n2nc(-c3cccs3)sc2n1 | – | 31.6 µM (active)
49 | Cc1nn(CC(=O)O)c(=O)c2cc3cc(F)ccc3n12 | 16.8 | –
50 | CCc1cccc(-n2nnc(-c3nsc(NC(=O)c4ccc(C)cc4)n3)c2C)c1 | -13.5 | –
51 | COc1ccc(N2CCN(C(=O)C3CCN(S(=O)(=O)c4ccc(C)cc4)CC3)CC2)cc1 | 0.247 | –
